Compounds without any hit were thinned out: in the full panel of roughly 79,000, 15% have a hit. The source made the active and inactive calls. Rule as the data show it: active = growth inhibition above about 70%; inactive = the rest.
Legend:
[1] = NCI Yeast Anticancer Drug Screen. Data for the rad50 strain (AID 155);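 also: 0% = growth of vehicle-only cultures of the same strain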; conditions: S. cerevisiae rad50 strain growth inhibition; at 50.0 µM; active compounds read high
Method in brief: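 Growth of the mutant yeast was measured after compound exposure and referenced to vehicle-treated cultures.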

[2] = NCI Yeast Anticancer Drug Screen. Data for the mec2-1 strain (AID 157); conditions: S. cerevisiae mec2-1 strain, at 50.0 µM, active compounds read high
Method in brief: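 Test agents were screened against the mec2-1 yeast strain, with defined DNA repair or cell cycle alteration. Growth was scored as inhibition against vehicle-only controls.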

[3] = NCI Yeast Anticancer Drug Screen. Data for the sgs1 mgt1 strain (AID 161);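 also: 0% = growth of cultures given vehicle only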; conditions: S. cerevisiae sgs1 mgt1 strain, at 50.0 µM, active compounds read high
Method in brief: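 Genetically altered yeast, compound exposure, growth inhibition relative to vehicle.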

[4] = NCI Yeast Anticancer Drug Screen. Data for the cln2 rad14 strain (AID 165);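 also: 0% = growth equal to vehicle treated cultures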; conditions: S. cerevisiae cln2 rad14 strain, at 50.0 µM, active compounds read high
Method in brief: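 Growth of compound-exposed yeast (cln2 rad14 genotype) measured and expressed as inhibition relative to vehicle.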

[5] = NCI Yeast Anticancer Drug Screen. Data for the bub3 strain (AID 167); conditions: S. cerevisiae bub3 mutant strain, at 50.0 µM, active compounds read high
Method in brief: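 Whole-cell yeast assay. The mutant strain was incubated with compounds, and growth inhibition was determined by comparison with vehicle-treated cells.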

[6] = NCI Yeast Anticancer Drug Screen. Data for the mlh1 rad18 strain (AID 175); conditions: S. cerevisiae mlh1 rad18 strain growth inhibition; at 50.0 µM; active compounds read high
Method in brief: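 In this whole-cell yeast screen, a strain with altered DNA damage repair is challenged with compound, and its growth is measured against matched vehicle-treated controls.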

Measured: growth inhibition

CCCCCCCOCC(=O)O
inactive: [1] 10% | [2] -5.8% | [3] 3.6% | [4] -30.2% | [5] 1.25% | [6] 17.6%

CCN(CC)c1ccc(N=C2C=CC(=O)C(NC(C)=O)=C2)c(C)c1
inactive: [1] -13.2% | [2] -24.8% | [3] 29.2% | [4] -8.15% | [5] 14.1% | [6] 13.3%

CC(C)(O)C(Br)(Br)Br
inactive: [1] 0.2% | [2] 3.7% | [3] -22.4% | [4] -33% | [5] -21.9% | [6] 32.1%

CCCCCCCCCCCC(=O)c1c(O)cccc1O
inactive: [1] -10.1% | [2] -16.1% | [3] 7.75% | [4] 16.9% | [5] 10.7% | [6] -20.1%

c1ccc(CSc2nc3ccccc3nc2-c2cccs2)cc1
inactive: [1] -48.7% | [2] -51.9% | [3] -34.5% | [4] -1.85% | [5] -51.9% | [6] -29.8%

Nc1ccc(C2=Nc3ccccc3SC(c3ccccc3O)C2)cc1 (configuration not stated)
inactive: [1] 24.8% | [2] 13.5% | [3] 11.5% | [4] 19% | [5] 50.8% | [6] 6%

CCOC(=O)N1N=C(c2ccccc2)OC2(N3CCCC3)CCC(C(C)(C)C)CC12 (configuration not stated)
inactive: [1] 11.1% | [2] 10.6% | [3] 9.4% | [4] -4.5% | [5] -4.25% | [6] 27.9%

O=S(=O)(OI(O)CC(F)(F)F)C(F)(F)F
inactive: [1] 30.5% | [2] 48.1% | [3] -0.65% | [4] 5.9% | [5] 14.5% | [6] 39.5%

O=C(NO)/C(CC(=O)c1ccc(O)cc1O)=N\O
inactive: [1] 4.05% | [2] -5.5% | [3] -8.65% | [4] -0.7% | [5] -11.2% | [6] 16.9%

Cc1ccc(C(=O)Cc2nc3c([nH]c2=O)c(C)nn3-c2ccccc2)c(C)c1
inactive: [1] 2.6% | [2] -27.5% | [3] 2.55% | [4] 12.7% | [5] -0.85% | [6] 4.7%

Nc1ncnc2c1ncn2-c1ccccc1
inactive: [1] 4.05% | [2] 2.95% | [3] -2.05% | [4] 9.7% | [5] 9.85% | [6] -17.4%

CCNC(=O)Nc1ccccn1
inactive: [1] -8.4% | [2] -1.55% | [3] 8.85% | [4] 0.5% | [5] -5.05% | [6] -2.4%

C=CCc1cc(C(Cc2ccccc2)NC(C)C)cc(OCc2ccccc2)c1OCc1ccccc1 (configuration not stated)
inactive: [1] 10.1% | [2] 11.5% | [3] 16.9% | [4] -3.95% | [5] 47.6% | [6] 50.9%

C[N+](C)(C)Cc1cc2ccccc2c2ccccc12
inactive: [1] -23% | [2] -8.9% | [3] -18.8% | [4] -9.55% | [5] -8.35% | [6] 20.1%

CSc1ccccc1N1C(=O)CSC1=S
inactive: [1] -7.8% | [2] 4.4% | [3] 41.5% | [4] 19.1% | [5] -4.1% | [6] 22.2%

COc1ccc(-c2c3c(nc4nc(SC)nc(SC)c24)CCCC3)cc1OC
inactive: [1] 1.15% | [2] -10.4% | [3] 1.25% | [4] 1.15% | [5] -2.65% | [6] 6.8%

Cc1cc(C)c(CC(=O)NCC(=O)NN)c(C)c1
inactive: [1] -7.25% | [2] -24.9% | [3] -17.1% | [4] -13.3% | [5] -12% | [6] -28.8%

CCCCC[CH2][Sn]([CH2]CCCCC)([CH2]CCCCC)[NH]S(=O)(=O)c1ccc(C)cc1
active: [1] 99.3% | [2] 99.6% | [3] 99.5% | [4] 99% | [5] 99.2% | [6] 99.3%

NC(=S)n1nc(-c2ccccc2)c(N=Nc2ccc(Br)cc2)c1-c1ccccc1
inactive: [1] 38.6% | [2] 3.8% | [3] 21.7% | [4] 15.4% | [5] 14.2% | [6] 12.4%

Cc1cccc(CN)n1
inactive: [1] -2.55% | [2] -29.2% | [3] 17.4% | [4] 4.05% | [5] -5.85% | [6] 2.15%

CN(CC#N)CC#N
inactive: [1] 19% | [2] 9.6% | [3] 8.75% | [4] -1.6% | [5] 20.1% | [6] 0.3%

Cc1cccc(C(C)(C)C)c1NC(=O)C(=O)C(C(=O)/C=C\c1ccccc1)C1OC(=O)c2ccccc21 (configuration not stated)
inactive: [1] 7.4% | [2] -4.95% | [3] 12.3% | [4] 30.4% | [5] 13.8% | [6] 6.1%

COC1OC(CS(=O)(=O)O)C(O)C(O)C1O (configuration not stated)
inactive: [1] -44.5% | [2] -2.15% | [3] -1.85% | [4] -13.6% | [5] -31.9% | [6] -4.3%

CN(/N=C/c1ccc(Cl)c(Cl)c1)C1=NCCCCN1
inactive: [1] 1.45% | [2] -13.8% | [3] 2.15% | [4] -6.95% | [5] -15.8% | [6] -2.8%

O=c1c2ccccc2nnn1O
inactive: [1] 12.8% | [2] 0.2% | [3] 4.55% | [4] -23.1% | [5] -5.95% | [6] 6.45%

O=S(=O)(OCCCC1CC2C=CC1C2)c1ccc(Br)cc1 (configuration not stated)
inactive: [1] -1.7% | [2] -12.2% | [3] -17.6% | [4] -7.05% | [5] 1.85% | [6] 2.45%

CC(=O)Nc1ccc(Cc2cc([N+](=O)[O-])cc([N+](=O)[O-])c2)cc1
inactive: [1] -0.1% | [2] -14.6% | [3] 2.75% | [4] -50.9% | [5] 24.9% | [6] -18.6%

CCCCN(CCCC)c1ccc(N=C(C#N)c2ccc(N(CCCC)CCCC)cc2)cc1
inactive: [1] -21.4% | [2] -14.2% | [3] 14% | [4] -38.8% | [5] -3% | [6] 19.5%

CC12CCC(=O)N1[C@@H](c1ccccc1)[C@@H](c1ccccc1)O2 (some centres not stated)
inactive: [1] 25.6% | [2] -12.6% | [3] -0.85% | [4] 15.4% | [5] 3.65% | [6] 5.9%

CCN(CC)C(=O)c1ccc(C)c(N=NN(C)C)c1
inactive: [1] -5.7% | [2] -36.2% | [3] -20.9% | [4] -0.15% | [5] -19.9% | [6] -8.75%

CS(=O)(=O)CC(=O)c1ccc(Br)cc1
inactive: [1] -3.1% | [2] -4.05% | [3] 14.1% | [4] -12.8% | [5] -5.45% | [6] 10.3%

CCN(CC)c1ncnc2c1nc(C)n2Nc1ccccc1
inactive: [1] 13.7% | [2] -3.1% | [3] 1.3% | [4] 7.4% | [5] 0.5% | [6] -10.7%

CSc1ccc(C2=CCCCC2)cc1
inactive: [1] -4.35% | [2] -1.7% | [3] 0.05% | [4] -15% | [5] 0.95% | [6] 17.9%

C=CCCCN(c1ccc(C(=O)OCC)cc1)S(=O)(=O)c1ccc(C)cc1
inactive: [1] 28.3% | [2] -11.4% | [3] 12.1% | [4] 12.7% | [5] -6.1% | [6] 4.2%

COc1ccc(/C=N/NC(=O)CCCCCCCCC(=O)N/N=C/c2ccc(OC)c(OC)c2)cc1OC
inactive: [1] -26.4% | [2] -13.4% | [3] -23.4% | [4] -50.2% | [5] -0.75% | [6] -12.5%

O=C(/C=C\c1ccccc1Cl)/C=C/c1ccccc1Cl
inactive: [1] 11.2% | [2] 2.75% | [3] -4.6% | [4] -42.3% | [5] -0.35% | [6] 11.8%

CC1=C(C(=O)O)C(C)CC(=O)N1 (configuration not stated)
inactive: [1] 5.15% | [2] -3.4% | [3] -8.25% | [4] -12.4% | [5] 1.2% | [6] 7.9%

Cc1ccccc1N(C(=O)C(=O)O)c1ccccc1C
inactive: [1] 1.35% | [2] 7.75% | [3] 8% | [4] 7.95% | [5] -0.5% | [6] 0.15%

COC(=O)N/N=C(/c1nc2ccc([N+](=O)[O-])cc2[nH]c1=O)C(O)c1ccc(OC)c(OC)c1 (configuration not stated)
inactive: [1] -3.3% | [2] 0.35% | [3] -3.05% | [4] 17.7% | [5] 26.5% | [6] 6.2%

COC(=O)c1nc(N)nc(C(=O)OC)c1C(=O)c1ccccn1
inactive: [1] -12.1% | [2] -19.2% | [3] 1.65% | [4] -20.2% | [5] -11.3% | [6] -1.75%

Cc1cc2c(cc1Cl)SC(NNC(=O)c1ccncc1)=NS2(=O)=O
inactive: [1] -42.5% | [2] -39.8% | [3] -45.9% | [4] -32.4% | [5] -63.4% | [6] -9.4%

O=C(OCc1ccccc1CN1CCOCC1)c1ccc(Cl)cc1
inactive: [1] 42.1% | [2] 68.5%
active: [3] 75.7% | [4] 84% | [5] 87% | [6] 74.8%

— PubChem BioAssay (NCI)
